Most compounds without a hit are left out; they make up all but 21% or so of the library.
Shiga toxin inh: inhibitors of Shiga toxin in Vero cells; AID 2315; 9.2% of 290,000 active; inhibition, % at 38.7 µM; Vero cells, Shiga toxin protein synthesis inhibition reporter; in the data active means inhibition mostly above about 28%, no sharp cut-off; inactive means mostly below about 43%
CHX counter: counter-screen for Shiga toxin inhibitors: cycloheximide protein synthesis inhibition. max response, %. 12% of 300,000 active. cell reporter, cycloheximide protein synthesis inhibition counterscreen; in the data active means max response mostly above about 13%, no sharp cut-off; inactive means mostly below about 14%; further: read at 38.3 µM for the half of the compounds with a filed dose
Pf growth 48h: inhibits P. falciparum growth in the first generation, 48 h. Potency, µM (top dose mostly 28.7 µM), actives largely listed as inhibitors. AID 504832. 5.9% of 310,000 active. P. falciparum luciferase growth in erythrocytes, 48 h
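A one-generation exposure of luciferase-tagged malaria parasites in RPMI 1640/Albumax erythrocyte culture, 37 C and 5% CO2. Inhibition is inferred from decreased luminescence after adding detection reagent.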
Pf growth 96h: P. falciparum growth inhibition at 96 hours; P. falciparum luciferase reporter growth, 96 h; Potency, µM (top dose mostly 28.7 µM), actives largely listed as inhibitors; 6.9% of 320,000 active; AID 504834
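Parasite growth measured via integrated firefly luciferase reporter in P. falciparum. Infected erythrocytes at 2% hematocrit, 0.05% parasitemia final were treated 96 hours at 37 C under 5% CO2, and luminescence was read.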
HCV inh: HCV inhibition; Huh7.5.1 HCVcc-Cre infection, luciferase reporter, 44 h; Potency, µM (highest dose often 41.8 µM), actives largely listed as inhibitors; 3.4% of 340,000 active; AID 651820
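1,000 cells/well; 4 h culture; + compound; + HCVcc-Cre (~0.5 moi); 44 h; luciferase substrate, RT 15 min; read 15 sec.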
HCMV antiviral: blocks human cytomegalovirus replication; HFF cells, HCMV-luciferase reporter, 72 h; hits give low values; activity change, negative = inhibition, % at 57.5 µM; 4.5% of 410,000 active; AID 1259415; in the data active means activity change below about -60%; inconclusive means no clear call, values can overlap the other calls; inactive means above about -39%
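Human foreskin fibroblasts infected with luciferase-reporter HCMV at MOI 1 PFU/cell, compounds at two doses. Luciferase measured 72 h post infection; normalized to buffer-only basal and Salinomycin (10uM) controls.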
Each line names hits and unclear results; the compound was inactive in the other large screens; ! = not confirmed by another sample. Unless noted, the call rests on the fitted dose curve; in most records, active means well fitted inhibition curve with a large enough effect; inconclusive means small, poorly fitted or top-dose-only effect, or another doubt; inactive means no such curve, though single readings can be large or run the other way.

CCCCN1CCc2c([nH]c3ccc(C)cc23)C1=O	Shiga toxin inh 132, CHX counter 70
O=C(Cn1c(NCCCl)nc2ccccc21)c1ccc(Br)cc1	none (no result: Shiga toxin inh, CHX counter, Pf growth 48h, Pf growth 96h)
CSc1cccc(CN2CCC(Oc3ccc(C(=O)N4CCCCC4)cc3)CC2)c1	Pf growth 48h inconclusive, HCV inh inconclusive
CCc1nc(N2CCC(C)CC2)c2oc3ccccc3c2n1	Pf growth 48h inconclusive
O=C(Nc1ccc(Cl)cc1)N1CCCN(c2ccc(C(F)(F)F)cc2[N+](=O)[O-])CC1	Pf growth 48h inconclusive, Pf growth 96h inconclusive
CC(C)C(=O)Nc1ccc(NC(=O)c2ccc([N+](=O)[O-])cc2Cl)cc1	HCV inh inconclusive
Cc1cc(=O)oc2cc(OCC(=O)N3CCC(O)CC3)c(Cl)cc12	Pf growth 96h inconclusive
COc1ccc(Cl)cc1NC(=O)C1CCN(C(=O)Nc2ccccc2)CC1	Pf growth 48h inconclusive, Pf growth 96h inconclusive, HCV inh inconclusive (no result: Shiga toxin inh, CHX counter)
Cc1c(NC(=O)OCCSc2nc(N(C)C)nc(N(C)C)n2)sc(=S)n1C	HCV inh 14µM, HCMV antiviral inconclusive
O=C1CCN(S(=O)(=O)c2cc(C(F)(F)F)ccc2Cl)CC1	none (no result: Shiga toxin inh, CHX counter)
O=C(Nc1ccc(S(=O)(=O)N2CCCC2)cc1)C1COc2ccccc2O1 (stereo not given)	HCV inh inconclusive
Cc1c(/N=C(\[O-])Nc2ccc(Br)cc2)sn[n+]1C	Shiga toxin inh 94.5, CHX counter 47.1, HCV inh inconclusive, HCMV antiviral inconclusive
Cc1nc(NC(=O)CN2CCC(O)(c3ccc(F)cc3)CC2)sc1C	Shiga toxin inh 47, CHX counter 17
Cc1ccc(S(=O)(=O)N2CCC(C(=O)Nc3ccncc3)CC2)cc1	Pf growth 48h inconclusive, Pf growth 96h inconclusive (no result: Shiga toxin inh, CHX counter)
c1ccc(C(Nc2cccnc2)c2ccccc2)cc1	none (no result: Shiga toxin inh, CHX counter, Pf growth 48h, Pf growth 96h)
O=C(c1ccc2c(=O)n(-c3ccccc3)c(=S)[nH]c2c1)N1CCN(c2ccccc2)CC1	Pf growth 48h inconclusive, HCV inh 11.2µM (no result: Shiga toxin inh, CHX counter)
Oc1cccc(/C=N/Nc2cc(N3CCCC3)nc(N3CCCC3)n2)c1	Pf growth 48h 2.9µM, Pf growth 96h inconclusive, HCV inh inconclusive
CCCCc1nn2c(=O)cc(COC(=O)c3cccc(Cl)c3)nc2s1	none (no result: Shiga toxin inh, CHX counter, Pf growth 48h, Pf growth 96h, HCV inh)
COC(=O)CNC(=O)Cn1c(=O)n(Cc2ccc(F)cc2)c(=O)c2sccc21	Pf growth 96h 12µM
Cc1ccc(N2C(=O)CCSC23C(=O)N(Cc2ccccc2)c2ccccc23)cc1 (stereo not given)	none (no result: Shiga toxin inh, CHX counter, Pf growth 48h, Pf growth 96h, HCV inh)
COc1ccc(/C=C/C(=O)c2c(C)cc(C)[nH]c2=O)c2ccccc12	Pf growth 48h inconclusive, Pf growth 96h inconclusive, HCV inh 11µM, HCMV antiviral -100
CCN(CC)CC(=O)N1c2ccccc2CCc2ccc(NC(=O)c3cc(OC)c(OC)c(OC)c3)cc21	Pf growth 48h 12µM, Pf growth 96h 9.3µM
CCCN1C(=O)CN(C2CCCCCC2)C(=O)C1c1ccc(OCC)c(OC)c1 (stereo not given)	none (no result: Shiga toxin inh, CHX counter, Pf growth 48h, Pf growth 96h, HCV inh)
CCCS(=O)(=O)n1nc(-c2ccccc2)cc1N	Pf growth 96h 9.28µM (no result: Pf growth 48h)
CCOC(=O)CCC(=O)O[C@H]1[C@H](O[C@@H]2[C@@H](C)[C@H](O[C@H]3C[C@@](C)(OC)[C@@H](O)[C@H](C)O3)[C@@H](C)C(=O)O[C@H](CC)[C@@](C)(O)[C@H](O)[C@@H](C)C(=O)[C@H](C)C[C@@]2(C)O)O[C@H](C)C[C@@H]1N(C)C	Pf growth 96h 5.2µM, HCV inh inconclusive
Cc1ccc2c(c1)nnn2C1CCN(CC(=O)Nc2ccc3c(c2)OCCO3)CC1	CHX counter 26.2
c1ccc(-c2cnnc(-c3ccccn3)n2)cc1	none (no result: Shiga toxin inh, CHX counter, Pf growth 48h, Pf growth 96h)
Cc1ccc(SCC(=O)Nc2cc([N+](=O)[O-])ccc2O)cc1	Shiga toxin inh 54.9, CHX counter 27.9
O=[N+]([O-])c1ccc(-n2nnnc2-c2ccccc2)cc1	none
CC(=O)N1CCN(C(=O)CCc2nnc(CCCCc3ccccc3)o2)CC1	Pf growth 96h 11.7µM
Cc1ccccc1NC(=O)Nc1nnc(N2CCCCCC2)s1	none (no result: Shiga toxin inh, CHX counter, Pf growth 48h, Pf growth 96h, HCV inh)
COc1cc(CN2CCCC(N3CCc4ccccc4C3)C2)c(Cl)cc1O (stereo not given)	Pf growth 48h inconclusive, Pf growth 96h 2.94µM
CN1C(C(=O)Nc2cccc(O)c2)=CC(c2ccco2)=NS1(=O)=O	CHX counter 10, HCMV antiviral -63!

Assay outcomes from PubChem BioAssay.
